Data from the supplement of paper PMC8975748.
Counter-ions that a name gives are not always drawn.

Tested on: Saccharomyces cerevisiae BY4741 SeMeCo community
Assay: z-score of subpopulation abundance vs DMSO median, subpopulation auxotrophic for HL; higher = larger share of this subpopulation than in DMSO controls
Conditions: 10 µM; 24 h; SM minimal medium; subpopulation (auxotrophy): HL
Description: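 Fluorescent four-plasmid SeMeCo (self-establishing metabolically cooperating S. cerevisiae BY4741 community; plasmids pH-mRuby2, pL-mWasabi, pU-eCFP, pM-TagRFP657) was grown 24 h in minimal SM medium with each Selleck FDA-approved drug at 10 µM in 384-well plates. Cells were fixed and imaged by high-content confocal microscopy. For each auxotrophic subpopulation (and the prototroph), a z-score gives the deviation from the DMSO vehicle-control population median.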

Row | Structure (SMILES) | z-score of subpopulation abundance
1 | Cc1cc(C(C#N)c2ccc(Cl)cc2)c(Cl)cc1NC(=O)c1cc(I)cc(I)c1O (stereo not given) [Closantel] | 0.7
2 | CC[C@H]1CN2CC[C@]3(C(=O)Nc4ccccc43)[C@@H]2C[C@@H]1/C(=C\OC)C(=O)OC [Rhynchophylline] | 0.04
3 | C=CCN1C[C@H](C(=O)N(CCCN(C)C)C(=O)NCC)C[C@@H]2c3cccc4[nH]cc(c34)C[C@H]21 [Cabergoline] | -0.49
4 | C[N+](C)(C)CCCCCCCCCC[N+](C)(C)C [Decamethonium Bromide] | -0.3
5 | C[C@@H]1CC[C@H]2[C@@H](C)C(=O)O[C@@H]3O[C@@]4(C)CC[C@@H]1[C@]32OO4 [Artemisinin] | -0.27
6 | CC(C)(O)C(Cl)(Cl)Cl [Chlorobutanol] | -0.54
7 | CN1[C@@H]2CC[C@H]1C[C@@H](OC(=O)[C@H](CO)c1ccccc1)C2 [Hyoscyamine] | -0.72
8 | CN1[C@@H]2C[C@@H](OC(=O)[C@H](CO)c3ccccc3)C[C@H]1[C@@H]1O[C@@H]12 [Scopolamine HBr trihydrate] | -0.72
9 | C=CC[C@]1(O)CC[C@H]2[C@@H]3CCC4=CC(=O)CCC4=C3C=C[C@@]21C [Altrenogest] | 0.59
10 | O=C(O[C@H]1C[N+]2(CCCOc3ccccc3)CCC1CC2)C(O)(c1cccs1)c1cccs1 [Aclidinium Bromide] | -1.16
11 | CC(C)N(CCC(C(N)=O)(c1ccccc1)c1ccccn1)C(C)C (stereo not given) [Disopyramide] | 2.14
12 | Nc1ccncc1 [4-Aminopyridine] | 0.38
13 | O=[N+]([O-])C(Br)(CO)CO [Bronopol] | -1.08
14 | CCOC(=O)Nc1ccc(NCc2ccc(F)cc2)cc1N [Retigabine] | 0.75
15 | COc1ccc(C=O)cc1 [p-Anisaldehyde] | -0.29
16 | CCN1CC2(OC(=O)c3ccccc3NC(C)=O)CCC(OC)C34C1C(CC23)C1(O)CC(OC)C2CC4C1(O)C2OC (stereo not given) [Lappaconitine] | -0.26
17 | O=C(O[C@H]1C[C@H]2CC[C@@H](C1)[N+]21CCCC1)C(O)(c1ccccc1)c1ccccc1 [Trospium chloride] | -0.4
18 | CC(C)=CCOc1c2occc2cc2ccc(=O)oc12 [Imperatorin] | 0.34
19 | COc1ccc(C(CN(C)C)C2(O)CCCCC2)cc1 (stereo not given) [Venlafaxine HCl] | 1.07
20 | COc1ccc(C(CN(C)C)C2(O)CCCCC2)cc1 (stereo not given) [Venlafaxine] | -1.14

Row | Structure (SMILES) | z-score of subpopulation abundance
21 | N#Cc1nn(-c2c(Cl)cc(C(F)(F)F)cc2Cl)c(N)c1[S+]([O-])C(F)(F)F (stereo not given) [Fipronil] | 0.71
22 | CC[C@@]1(O)C(=O)OCc2c1cc1n(c2=O)Cc2cc3ccccc3nc2-1 [Camptothecin] | -0.59
23 | CC(NC(C)(C)C)C(=O)c1cccc(Cl)c1 (stereo not given) [Amfebutamone (Bupropion) HCl] | 0.03
24 | CNC1CC(N)C(O)C(OC2OC(CO)C(O)C3OC4(OC(C(N)CO)C(O)C(O)C4O)OC23)C1O (stereo not given) [Hygromycin B] | -0.22
25 | COc1cc2c(cc1OC)C1CC(=O)C(CC(C)C)CN1CC2 (stereo not given) [Tetrabenazine (Xenazine)] | 0.31
26 | CCCCCCCCCCCCCCCC[n+]1ccccc1 [Cetylpyridinium Chloride] | 13.5
27 | CN(C)C(=O)Oc1cccc([N+](C)(C)C)c1 [Neostigmine Bromide] | -0.44
28 | C#C[C@]1(O)C=C[C@H]2[C@@H]3CCC4=CC(=O)CC[C@@H]4[C@H]3CC[C@@]21CC [Gestodene] | 0.13
29 | CCOC(=O)Nc1ccc(NCc2ccc(F)cc2)cc1N [Retigabine 2HCl] | 1.24
30 | O=c1[nH]c2ccccc2n1CCCN1CCC(n2c(=O)[nH]c3cc(Cl)ccc32)CC1 [Domperidone] | 0.19
31 | CN1[C@@H]2CC[C@H]1C[C@@H](OC(=O)C(CO)c1ccccc1)C2 (stereo not given in full) [Atropine sulfate monohydrate] | -0.69
32 | Oc1cccc2cccnc12 [8-Hydroxyquinoline] | 0.63
33 | C[N+]1(C)[C@@H]2C[C@@H](OC(=O)[C@H](CO)c3ccccc3)C[C@H]1[C@@H]1O[C@@H]12 [Methscopolamine] | -0.05
34 | Nc1nc(N)nc(NC2CC2)n1 [Cyromazine] | -0.97
35 | CN(C)[C@@H]1C(=O)C(C(N)=O)=C(O)[C@@]2(O)C(=O)C3=C(O)c4c(O)cccc4[C@@](C)(O)[C@H]3C[C@@H]12 [Tetracycline HCl] | 0.29
36 | CN1[C@@H]2C[C@@H](OC(=O)[C@H](CO)c3ccccc3)C[C@H]1[C@@H]1O[C@@H]12 [Scopolamine HBr] | -0.91
37 | CN1C(=O)COc2c(C(=O)NC3CN4CCC3CC4)cc(Cl)cc21 (stereo not given) [Azasetron HCl] | 1.41
38 | CN1c2ccccc2C(NCCCCCCC(=O)O)c2ccc(Cl)cc2S1(=O)=O (stereo not given) [Tianeptine sodium] | -0.07
39 | C[C@@H]1O[C@@H](O[C@H]2C[C@@H](O)[C@]3(CO)[C@H]4[C@H](O)C[C@]5(C)[C@@H](C6=CC(=O)OC6)CC[C@]5(O)[C@@H]4CC[C@]3(O)C2)[C@H](O)[C@H](O)[C@H]1O [Ouabain] | -1.05
40 | CN(C)[C@@H]1C(=O)C(C(N)=O)=C(O)[C@@]2(O)C(=O)C3=C(O)c4c(O)cccc4[C@@](C)(O)[C@H]3[C@H](O)[C@@H]12 [Oxytetracycline Dihydrate] | 0.03
